In PubChem BioAssay (Tox21):
Where “and” joins values, the source holds several entries; their conditions need not be identical. Equal values may be shown once. Inconclusive results are not listed. Some structures have more than one record in an assay (separate samples or runs), and their calls can disagree. Calls of active or inactive are those of the source. Unless noted, calls follow the shape of the dose curve; as a rule, active = well fitted curve in the direction sought with a large enough effect in the repeat runs; inconclusive = weak or mixed curves; inactive = no such curve, though single readings can be large; an effect the other way counts as inactive or inconclusive. Residues, ends and D or L forms follow the SMILES beside them.

How the values were obtained:
[1] = qHTS assay to identify small molecule agonists of the vitamin D receptor (VDR) signaling pathway - cell viability counter screen (AID 743224); also: series mostly up to about 63 µM; nearly all actives have a fitted effect of over 50% in size
Outline: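 In parallel with the bla FRET readout, cytotoxicity toward VDR-bla cells after 16 h compound exposure was assessed by CellTiter-Glo, with luminescence recorded after a 30 min room-temperature incubation.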

[2] = qHTS assay to identify small molecule antagonists of the vitamin D receptor (VDR) signaling pathway - cell viability counter screen (AID 743225); also: nearly all actives have a fitted effect of over 50% in size
Outline: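 In this counter screen, VDR-bla HEK 293T cells receive test compound plus 3 nM final calcitriol for 16 h at 37C. Room-temperature steps of 2 h with the beta-lactamase substrate, then 30 min with CellTiter-Glo, precede the luminescence read.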

[3] = qHTS assay to identify small molecule agonists of the NFkB signaling pathway (AID 1159509; active = well fitted curve in the direction sought with a large enough effect in the signal ratio in the repeat runs, not every such curve was filed as active; the % refers to the signal ratio; also: series mostly up to about 61 µM)
Outline: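 Readout: FRET fluorescence, 405 nm excitation, 460/530 nm emission; beta-lactamase expression disrupts FRET. Cells: ME-180 stably carrying NF-kB-driven bla reporter. Compound exposure 5 hr, 37 C, 5% CO2.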

[4] = qHTS assay to identify small molecule agonists of the NFkB signaling pathway - cell viability counter screen (AID 1159515; calls by dose curve; also: series mostly up to about 61 µM; nearly all actives have a fitted effect of over 55% in size)
Outline: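 Plate 2,000 NFkB-bla ME-180 cells/well; incubate overnight. Add compounds, 5 hr at 37 C. Add FRET substrate, 1.5 hr RT. Add CellTiter-Glo, 30 min RT; read luminescence.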

[5] = qHTS assay to identify small molecule agonists of the endoplasmic reticulum stress response signaling pathway (AID 1159516; active = well fitted activation curve with a large enough effect in the signal ratio in the repeat runs, not every such curve was filed as active; the % refers to the signal ratio)
Outline: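 Beta-lactamase expression from the ER stress response element in HeLa reporter cells is quantified with the LiveBLAzer B/G FRET substrate, read at 405 nm excitation after 2 hr at room temperature, following 5 hr compound treatment at 37 C.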

[6] = qHTS assay to identify small molecule agonists of the endoplasmic reticulum stress response signaling pathway - cell viability counter screen (AID 1159517; calls by dose curve; also: series mostly up to about 61 µM; nearly all actives have a fitted effect of over 50% in size)
Outline: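 After overnight attachment, ESRE-bla HeLa cells were treated with Tox21 library compounds for 5 hr. CellTiter-Glo luminescence, read 30 min post-addition at room temperature, reported viability.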

[7] = qHTS assay to identify small molecule antagonists of the retinoid-related orphan receptor gamma (ROR-gamma) signaling pathway - cell viability counter screen (AID 1159520); also: nearly all actives have a fitted effect of over 50% in size
Outline: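 Cytotoxicity was read from cellular ATP (CellTiter-Glo luminescence) after 16 hr at 37 C with 1 uM doxycycline induction. The inducer was added 2 hr after compound transfer to Tet-on ROR gamma CHO cells.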

[8] = molecular target: Nuclear receptor ROR-gamma (Homo sapiens) (UniProt P51449); assay: qHTS assay to identify small molecule antagonists of the retinoid-related orphan receptor gamma (ROR-gamma) signaling pathway (AID 1159521)
Outline: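 Screening format: cell-based luciferase reporter in CHO cells with doxycycline-inducible RORγ. Compound pre-exposure lasts 2 h, doxycycline is 1 uM final, induction runs 16 h at 37 C, and ONE-Glo luminescence is read.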

[9] = qHTS assay to identify small molecule agonists of the AP-1 signaling pathway - cell viability counter screen (AID 1159525; calls by dose curve; also: nearly all actives have a fitted effect of over 55% in size)
Outline: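 Intracellular ATP by Cell Titer Glo luminescence (30 min, RT) in the same ME-180 AP-1-bla wells after the 5 h compound exposure at 37 °C. Normalised to tetra n-octyl ammonium bromide and DMSO controls.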

[10] = qHTS assay to identify small molecule agonists of the AP-1 signaling pathway (AID 1159526; calls by dose curve)
[11] = molecular target: Retinoic acid receptor RXR-alpha (Homo sapiens) (UniProt P19793); assay: qHTS assay to identify small molecule agonists of the RXR signaling pathway (AID 1159527; calls by dose curve; also: nearly all actives have a fitted effect of over 35% in size; also: potency is read from the fitted curve at half-maximal effect)
Outline: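 Fluorescence ratio readout (460 vs 530 nm) from GeneBLAzer RXR-alpha HEK 293T cells after 16 hr compound treatment; cells seeded 5 hr beforehand in low-serum, charcoal-stripped medium.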

[12] = qHTS assay to identify small molecule agonists of the RXR signaling pathway - cell viability counter screen (AID 1159529)
Outline: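 Viability read-out for the RXR-alpha agonist qHTS: luminescent CellTiter-Glo signal after 30 min at RT. HEK 293T bla reporter cells, 2% charcoal-stripped FBS, 16 hr compound incubation; tetraoctyl ammonium bromide as cytotoxic control.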

[13] = qHTS assay to identify small molecule antagonists of the retinoid acid receptor (RAR) signaling pathway - cell viability counter screen (AID 1159551); also: nearly all actives have a fitted effect of over 35% in size
Outline: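 Viability of C3RL4 cells is quantified from ATP by luminescence after 6 h treatment at 37 C with compounds and 1 uM retinol.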

[14] = qHTS assay to identify small molecule antagonists of the retinoic acid receptor (RAR) signaling pathway (AID 1159552; also: nearly all actives have a fitted effect of over 50% in size; also: potency is read from the fitted curve at half-maximal effect)
Outline: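 Using a RARE-driven luciferase construct in C3RL4 cells, retinol at 1 uM final provided the agonist stimulus while compounds were co-applied. After 6 hours at 37 C, luminescence was recorded to flag inhibitors of retinol signaling.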

[15] = qHTS assay to identify small molecule agonists of the retinoic acid receptor (RAR) signaling pathway (AID 1159553)
Outline: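 Compounds dissolved in DMSO were pinned onto C3RL4 cells seeded the previous day, and plates were held 6 hr at 37 C. RARE-driven luciferase output was then read by luminescence.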

[16] = qHTS assay to identify small molecule antagonists of the estrogen related receptor (ERR) signaling pathway - cell viability counter screen (AID 1224818);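 also: series mostly up to about 46 µM; viability measured after 17.5 h of compound exposure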
Outline: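 Cytotoxicity check run alongside the ERR antagonist screen: cells exposed to test compounds 17.5 h at 37 C, viability taken as CellTiter-Fluor fluorescence intensity.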

[17] = qHTS assay to identify small molecule agonists of the estrogen related receptor (ERR) signaling pathway (AID 1224820); also: potency is read from the fitted curve at half-maximal effect
Outline: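 Luminescence readout (One-Glo, 30 min RT) from NTP-supplied ERR cell line exposed to compounds for 18 h at 37 C. Cells seeded 2,000 per well and pre-incubated 6 h before pin-tool compound transfer.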

[18] = qHTS assay to identify small molecule agonists of the estrogen related receptor signaling pathway with the pleiotropic PPARgamma coactivator (PGC) (AID 1224823); also: potency is read from the fitted curve at half-maximal effect
Outline: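 Luminescence readout (One-Glo, 30 min RT) from PGC/ERR cell line treated 18 h at 37 C with pin-tool-delivered DMSO compound solutions; cells plated 6 h before dosing. Quantitative HTS format.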

[19] = qHTS assay to identify small molecule antagonists of the estrogen related receptor (ERR) signaling pathway (AID 1224819)
Outline: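 ERR reporter cells were plated at 2,000 cells/well and left 6 h at 37 C/5% CO2 before pin-tool transfer of compounds in DMSO. After 18 h at 37 C, One-Glo was added and luminescence was read 30 min later at room temperature.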

Measured: Potency

Retinoic acid receptor RXR-alpha (Homo sapiens), sequence (P19793 whole entry, looked up): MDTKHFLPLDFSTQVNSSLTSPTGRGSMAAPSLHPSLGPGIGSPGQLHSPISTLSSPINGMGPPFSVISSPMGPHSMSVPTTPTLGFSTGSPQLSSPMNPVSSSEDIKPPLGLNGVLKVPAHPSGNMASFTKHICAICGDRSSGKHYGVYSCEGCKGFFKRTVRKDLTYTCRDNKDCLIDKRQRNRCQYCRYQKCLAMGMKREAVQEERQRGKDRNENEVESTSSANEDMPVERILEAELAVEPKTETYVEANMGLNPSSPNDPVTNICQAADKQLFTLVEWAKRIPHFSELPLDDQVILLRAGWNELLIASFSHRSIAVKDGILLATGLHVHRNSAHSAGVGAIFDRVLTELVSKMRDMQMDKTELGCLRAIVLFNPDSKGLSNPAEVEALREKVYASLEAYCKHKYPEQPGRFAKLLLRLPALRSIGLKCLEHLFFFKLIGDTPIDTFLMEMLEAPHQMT

CC(O)CO (configuration not stated)
not listed: [16] | [17] | [18] | [19]
inactive: all other assays above

O=C(O)c1cc(N=Nc2ccc(S(=O)(=O)Nc3ccccn3)cc2)ccc1O
not listed: [12] | [16] | [17] | [18] | [19]
inactive: all other assays above

CCCCC1C(=O)N(c2ccccc2)N(c2ccccc2)C1=O
not listed: [19]
inactive: all other assays above

CCCCC(CC)COC(=O)/C=C/c1ccc(OC)cc1 (configuration not stated)
not listed: [12] | [16] | [17] | [18] | [19]
inactive: all other assays above

O=C(O)c1[nH]n(-c2ccc(S(=O)(=O)O)cc2)c(=O)c1N=Nc1ccc(S(=O)(=O)O)cc1
not listed: [14] | [15] | [16] | [17] | [18] | [19]
inactive: all other assays above

CC(=O)NS(=O)(=O)c1ccc(N)cc1
not listed: [16] | [17] | [18] | [19]
inactive: all other assays above

O=C(c1ccccc1)C(O)c1ccccc1 (configuration not stated)
inactive and 38.9 µM (active): [11]
not listed: [16] | [17] | [18] | [19]
inactive: all other assays above

CCCN(CCC)S(=O)(=O)c1ccc(C(=O)O)cc1
not listed: [16] | [17] | [18] | [19]
inactive: all other assays above

Cc1cc(=O)[nH]c(=S)[nH]1
not listed: [14] | [15] | [16] | [17] | [18] | [19]
inactive: all other assays above

O=C(O)CCCCCCCC(=O)O
not listed: [17] | [18] | [19]
inactive: all other assays above

CCCC(O)C(CC)CO (configuration not stated)
not listed: [14] | [15] | [16] | [17] | [18] | [19]
inactive: all other assays above

Cc1cc(=O)n(-c2ccccc2)n1C
not listed: [16] | [17] | [18] | [19]
inactive: all other assays above

CC(=O)Nc1nnc(S(N)(=O)=O)s1
not listed: [12] | [17] | [18] | [19]
inactive: all other assays above

Cc1ccc(C)c(OCCCC(C)(C)C(=O)O)c1
not listed: [16] | [17] | [18] | [19]
inactive: all other assays above

CCCNC(=O)NS(=O)(=O)c1ccc(Cl)cc1
not listed: [17] | [18] | [19]
inactive: all other assays above

CC(O)CN(CCN(CC(C)O)CC(C)O)CC(C)O (configuration not stated)
not listed: [12] | [16] | [17] | [18] | [19]
inactive: all other assays above

Oc1ccc(/C=C/c2cc(O)cc(O)c2)cc1
active: [14] 49 µM and 43.3 µM | [17] 3.62 µM | [18] 11.4 µM
not listed: [15] | [16]
inactive: all other assays above

O=C(O)c1cccc([N+](=O)[O-])c1
not listed: [14] | [15] | [16] | [17] | [18] | [19]
inactive: all other assays above

Nc1ccc(O)c(C(=O)O)c1
not listed: [16] | [17] | [18] | [19]
inactive: all other assays above

C1N2CN3CN1CN(C2)C3
not listed: [12] | [16] | [17] | [18] | [19]
inactive: all other assays above

Cc1cn([C@H]2C[C@H](N=[N+]=[N-])[C@@H](CO)O2)c(=O)[nH]c1=O
not listed: [16] | [17] | [18] | [19]
inactive: all other assays above

Cc1ccc(S(=O)(=O)NC(=O)NN2CCCCCC2)cc1
not listed: [12]
inactive: all other assays above

OCCc1ccccc1
not listed: [16] | [17] | [18] | [19]
inactive: all other assays above

Nc1ccc(S(=O)(=O)c2ccc(N)cc2)cc1
not listed: [12] | [16] | [17] | [18] | [19]
inactive: all other assays above

COC(=O)[C@H](Cc1ccccc1)NC(=O)[C@@H](N)CC(=O)O (H-Asp-Phe-OMe)
not listed: [12] | [16] | [17] | [18] | [19]
inactive: all other assays above

CCOc1ccc(NC(=O)CC(C)O)cc1 (configuration not stated)
not listed: [12] | [16] | [17] | [18] | [19]
inactive: all other assays above

O=C1NC(=O)c2ccccc21
not listed: [14] | [15] | [16] | [17] | [18] | [19]
inactive: all other assays above

CCC1(c2ccccc2)C(=O)NCNC1=O
not listed: [17] | [18] | [19]
inactive: all other assays above

O=C(O)CCC(=O)O
not listed: [12] | [16] | [17] | [18] | [19]
inactive: all other assays above

N=C(N)c1ccc(OCCCCCOc2ccc(C(=N)N)cc2)cc1
not listed: [16] | [17] | [18] | [19]
inactive: all other assays above

CC1(C)[C@@H]2CC[C@@]1(C)C(=O)C2
not listed: [12] | [16] | [17] | [18] | [19]
inactive: all other assays above

O=c1ccc2ccccc2o1
not listed: [16] | [17] | [18] | [19]
inactive: all other assays above

CC(C)(Oc1ccc(C2CC2(Cl)Cl)cc1)C(=O)O (configuration not stated)
not listed: [12] | [17] | [18] | [19]
inactive: all other assays above

CC(C)[C@@H]1CC[C@@H](C)C[C@H]1O
not listed: [16] | [17] | [18] | [19]
inactive: all other assays above

Nc1ccc(C(=O)O)cc1
not listed: [16] | [17] | [18] | [19]
inactive: all other assays above
